From the supplement of paper PMC10127200 come the findings set out here.

Structures are written as SMILES. Structures can show the parent of a compound that is named as a salt.

For this test, the system named is DU145. Kind of test: Euclidean distance of Cell Painting phenotypic profile (signed KS, 77 features) to DMSO centroid (dimensionless distance); higher = stronger phenotypic change vs DMSO (phenoactivity). Particulars: 48 h; 5 or 10 uM (library dependent). The essentials:
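Phenoactivity is computed as Euclidean distance to the median vehicle profile. The profiles, drawn from 77 Harmony features scored as signed Kolmogorov-Smirnov statistics versus same-plate vehicle wells, were corrected for plate position, correlation-weighted and replicate-averaged at the top dose. Stained cells were imaged confocally at 20X (9 fields/well) after 48 h with library compounds at 10 or 5 uM, 0.1% DMSO final, in five cancer lines and a healthy fibroblast line.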
`C=C1[C@@H](C)[C@H]2[C@H](Cc3ccccc3)NC(=O)[C@]23[C@H](OC(C)=O)/C=C/[C@@](C)(O)C(=O)[C@@H](C)C/C=C/[C@H]3[C@@H]1O` [Cytochalasin D] displayed an Euclidean distance of 3.2.
The value for `CCC12C=CCN3CC[C@@]4(c5ccc(OC)cc5N(C)[C@H]4[C@@](O)(C(=O)OC)[C@@H]1OC(C)=O)[C@@H]32` (some centres undefined) [Vindoline] was 0.771; that for `NCC(O)c1ccc(O)cc1` (centres undefined) [(+.-)-Octopamine HCl] was 0.896; that for `COC(=O)[C@@H](N)CCCNC(=N)N[N+](=O)[O-]` was 0.775.
In turn, `CC[C@@]1(O)C[C@H](O[C@H]2C[C@H](N(C)C)[C@H](O)[C@H](C)O2)c2c(cc3c(c2O)C(=O)c2c(O)cccc2C3=O)[C@H]1C(=O)OC` [Aclacinomycin] returned an Euclidean distance of 3.54.
On to `CCC(COC(=O)c1cc(OC)c(OC)c(OC)c1)(c1ccccc1)N(C)C` (centres undefined) [Trimebutine], for which the Euclidean distance stood at 0.604.
`CC(C)OC(=O)[C@H](C)N[P@](=O)(CO[C@H](C)Cn1cnc2c(N)ncnc21)Oc1ccccc1` [Tenofovir Alafenamide (GS-7340)] returned an Euclidean distance of 1.44.
Consider `Cl[TeH]1(Cl)(Cl)OCCO1.N`, for which the Euclidean distance stood at 2.01.
In the case of `N.N.[Cl][Pt][Cl]` [Cisplatin] it was 0.914; in that of `CC(=O)O[C@H]1C[C@@H]2CC[C@@H]3[C@H](CC[C@@]4(C)[C@H]3C[C@H]([N+]3(C)CCCCC3)[C@@H]4OC(C)=O)[C@@]2(C)C[C@@H]1[N+]1(C)CCCCC1` [Pancuronium dibromide], 0.532; in that of `CC[N+](C)(CC)CCOC(=O)C(O)(c1ccccc1)c1ccccc1` [Methylbenactyzine Bromide], 0.575.
On to `COc1ccc2[nH]cc(CCN)c2c1` [5-Methoxytryptamine], for which the Euclidean distance was 0.758.
`O=C(C[S+]([O-])C(c1ccccc1)c1ccccc1)NO` (centres undefined) [Adrafinil] displayed an Euclidean distance of 0.936.
`CC(C)(C)c1cc(C=C(C#N)C#N)cc(Br)c1O`: the Euclidean distance is 0.863.
The molecule `CC(C)(O)C(Cl)(Cl)Cl` [Chlorobutanol] registered an Euclidean distance of 1.02.
The value for `CCOC(=O)c1cncn1[C@H](C)c1ccccc1` [Etomidate] was 2.36.
`CC1(C)C(C=C(Cl)Cl)C1C(=O)OCc1cccc(Oc2ccccc2)c1` (centres undefined) [Permethrin] yielded an Euclidean distance of 1.16.
In the case of `CC[C@H](C)[C@@H]([C@@H](CC(=O)N1CCC[C@H]1[C@H](OC)[C@@H](C)C(=O)N[C@H](C)[C@@H](O)c1ccccc1)OC)N(C)C(=O)[C@@H](NC(=O)[C@@H](NC)C(C)C)C(C)C` [Monomethyl auristatin E (MMAE)], the Euclidean distance stood at 4.69.
The value for `O=c1[nH]c2ccccc2n1CCCN1CCC(n2c(=O)[nH]c3cc(Cl)ccc32)CC1` [Domperidone] was 2.1; that for `Fc1cc(F)c2c(c1)[C@H]1C=CC[C@H]1C(c1cccnc1)N2` (some centres undefined) [Golgicide A] was 0.82; that for `Nc1ccncc1` [4-Aminopyridine] was 0.961.
In turn, `C[C@@H]1[C@H](O)[C@@H](C)/C=C/C=C/CC/C=C/C=C/C=C/C=C/[C@H](O[C@H]2O[C@@H](C)[C@H](O)[C@@H](N)[C@H]2O)C[C@@H]2O[C@](O)(C[C@@H](O)[C@H](O)CC[C@@H](O)C[C@@H](O)C[C@@H](O)CC(=O)O[C@H]1C)C[C@H](O)[C@H]2C(=O)O` [Nystatin (Fungicidin)] came in with an Euclidean distance of 1.4.
As to `CN1CCN(c2nc3ccccc3nc2Cl)CC1`, the Euclidean distance worked out at 1.04.
The molecule `CC(C)(C)[C@]1(O)CC2OC(=O)CC23C(=O)OC2OC(=O)[C@H](O)C231` (some centres undefined) [Bilobalide] had an Euclidean distance of 0.515.
